Each structure is given as a SMILES string. About 83,000 compounds went through this panel and 20% of them were active in at least one assay; those are over-represented in the sample as a whole.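 The endpoint reported here, percent growth, reads 100 for growth as untreated, 0 for no net growth and -100 for all cells dead.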 Unmarked numbers belong to inactive results. Active and inactive are the calls of the source. How the source made its calls: active means growth percent below 10; inactive means the rest.

The assay has as its system NCI-H460 lung. Kind of assay: NCI-60 one-dose screen, 48 h (100 = growth as untreated, 0 = no growth, -100 = all killed). Conditions: 10 µM unless noted.
Regarding `COc1ccc(/C(C)=N/NS(=O)(=O)c2ccc(C)cc2)cc1OC`, the growth is 97.8%. For the compound `C[C@@H]1C(=O)N(C[C@@H](Cc2ccccc2)NC(=O)OCc2ccccc2)[C@]1(Cc1ccccc1)C(=O)OCc1ccccc1`, the growth was 38.3%. The same measure for `NC(=Nc1ccc(N)cc1)C(N)=Nc1ccc(N)cc1`: 106%. As to `N#Cc1c(NC(=O)c2ccccc2I)sc2c1CCCC2`, the growth was 17.8%. The same measure for `Cc1ccc(Nc2ccc(Nc3ccc(C)cc3S(=O)(=O)O)c3c2C(=O)c2ccccc2C3=O)c(S(=O)(=O)O)c1`: 102%; for `C=C1C(=O)O[C@H]2[C@H]1CC/C(Cn1cc(CNCCc3c[nH]c4ccc(Cl)cc34)nn1)=C\CC[C@@]1(C)O[C@@H]21`: 99%. Regarding `Cn1cc(Nc2nccc(-c3ccc(N4CCCC4)c(C#N)c3)n2)cn1`, the growth is 8.94% (active). In the case of `CSc1ncc(C)c(Nc2ccc(Cl)cc2)n1`, the growth is 103%. For `COc1cc(/C=C2\C=C(c3ccccc3)N(CCc3ccccc3)C2=O)cc(OC)c1OC`, the growth was 76.1%. As for `O=c1cc(-c2ccc(OCc3ccccc3)cc2)oc2c(I)c(OCc3ccccc3)cc(OCc3ccccc3)c12`, the growth was 99.2%. As to `CC(=O)Nc1nccs1`, the growth was 98.8%. The result for `N[C@H]1CCC[C@@H]1NCCCCN1C(=O)c2cccc3cccc(c23)C1=O` reads 39.4%; that for `N=C(N)c1ccc(-c2ccc(-c3ccc(Cl)cc3Cl)o2)nc1`, -63.2% (active). `O=C1N/C(=N/O)S/C1=C/c1cn(-c2ccccc2)nc1-c1ccccc1`: the growth is 104%. Turning to `C[C@@H]1CC[C@@H]2[C@@H]1[C@H](OC(=O)c1ccc3ccccc3c1)[C@]1(C3CCCCC3)C[C@@H](OC(=O)CO)[C@@]2(C)O1`, the growth was 49.9%. For the compound `CN(C)c1ccc(C#Cc2c(F)cccc2Cl)cc1`, the growth is 98.9%. With `CCCN1CCN(c2ccc3nc(-c4ccc5nc(-c6cc(OC)c(OC)c(OC)c6)[nH]c5c4)[nH]c3c2)CC1`, the growth was 93.2%. The result for `O=C(NCCOCCOCCOCCNC(=O)c1cc2c(o1)C(=O)c1ccccc1C2=O)NC12CC3CC(CC(C3)C1)C2` reads -71% (active); that for `COc1cc2c(cc1OC)-c1ccc3cc4c(cc3c1N(CCN(C)C)C2)OCO4`, -34.2% (active); that for `O=C(NC(=S)Nc1ccc(-c2nc3ccccc3[nH]2)cc1)c1ccc2ccccc2c1`, 5.41% (active). With `CC[C@@H](C[C@H](CCO)c1ccccc1)c1cc2ccccc2o1`, the growth is 100%. The same measure for `NC(N)=N/N=C/c1ccc(Br)cc1`: 14.3%; for `CN(C)CCOC(=O)Nc1ccc(Cl)cc1`: 106%; for `O=C(/C=C/C12c3ccccc3C(c3ccccc31)C1C(=O)N(c3ccc(Cl)cc3)C(=O)C12)c1ccccn1` (centres undefined): -32.3% (active). In the case of `OC(c1cccc(OCc2ccccc2)c1)c1nnc(-c2ccccc2)o1` (centres undefined), the growth is 96%. In the case of `O=C1N(c2ccccc2)C(=S)N[C@]12[C@H](c1ccccc1)C1CCCN1[C@]21C(=O)NC2C=CC(Cl)=C[C@H]21` (some centres undefined), the growth was 102%. Take `COC(=O)/C(=C\c1ccc(OC)cc1)C(=O)N1c2ccccc2Sc2ccccc21`: the growth is 96.7%. Turning to `Cc1ccc(S(=O)(=O)Nc2sccc2-c2nc(-c3ccccc3)no2)cc1`, the growth is 92.3%. Consider `CCNCCNc1cc(-c2ccc(C(F)(F)F)cc2)c(C#N)c2nc3cc(Cl)c(Cl)cc3n12`, for which the growth is -71.6% (active).

Regarding `COc1ccc(/C=C(\C#N)n2nnc3ccccc32)cc1`, the growth is 2.42% (active).

On to `CC(C)n1nc(C#Cc2cccc3cc(-c4cccc(C(F)(F)F)c4)ncc23)c2c(N)ncnc21`, for which the growth is 48.9%.

Turning to `COC(=O)CNC(=O)C(=O)c1c(O)c(O)c(C(C)C)c2cc(C)c(-c3c(C)cc4c(C(C)C)c(O)c(O)c(C(=O)C(=O)NCC(=O)OC)c4c3O)c(O)c12`, the growth is 5.29% (active). With `NC(=O)c1c(NC(=O)c2ccc(C(F)(F)F)cc2Cl)sc2c1CCC(=O)C2`, the growth was 0.92% (active). Regarding `C[C@@H](C[C@H](CCOCc1cccnc1)c1ccccc1)c1cc2ccccc2o1`, the growth is 98.4%. Regarding `CCn1c(Sc2nnc(Nc3ccccc3)s2)nc2c1c(=O)n(C)c(=O)n2C`, the growth is 106%.

Take `Cc1cc(Cl)nc(N(CCCNc2ccnc3cc(Cl)ccc23)Cc2ccccn2)n1`: the growth was 48.7%.

In the case of `OC(CBr)c1ccnc2ccccc12` (centres undefined), the growth was 105%. The same measure for `COc1cc(C2C=C(c3cccc(NC(C)=O)c3)Nc3ncnn32)cc(OC)c1OC` (centres undefined): 14.6%. As for `CCCCOC(=O)c1ccc(NC(=O)C(C)N2CCOCC2)cc1` (centres undefined), the growth was 105%.
